Molecules are shown by their SMILES. The campaign covered roughly 420,000 compounds. About 50,000 (12%) were called active. Not shown: some 26% with an inconclusive outcome. Many of the other results were omitted from the sample, so actives are more common in it than they were. Unmarked numbers belong to inactive results. Calls follow the shape of the dose curve; as a rule, active = well fitted inhibition curve with a large enough effect; inconclusive = small, poorly fitted or top-dose-only effect; inactive = flat fitted curve, though single readings scatter.
% is scaled to controls: 0 for no effect and ±100 for the full control effect; potency is read from the fitted curve at half-maximal effect.

The nature of the assay: qHTS for Inhibitors of human tyrosyl-DNA phosphodiesterase 1 (TDP1): qHTS in cells in presence of CPT. Also: nearly all actives have a fitted effect of over 55% in size. The conditions noted are these: chicken DT40 Tdp1-/-;hTDP1 cells + 20 nM CPT, ATP luminescence, 48 h; series mostly up to 46.2 µM; activity change, negative = growth inhibition: at the top concentration. A digest of the protocol: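 Chicken DT40 Tdp1-/- cells stably complemented with human TDP1 were seeded at 400 cells/well in medium containing 20 nM camptothecin, exposed to pin-transferred compounds, and grown at 37 °C for at least 48 hr. Viability was read as ATP luminescence.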
Background: In qHTS, concentration-response curves come from the screen itself.
`Cc1cccc(NC(=O)N2CCN(C)c3ncccc32)c1C`: the “activity change, negative = growth inhibition” value is -12.9%.
As for `O=C(Nc1nnc(-c2ccccc2)o1)c1cccc(S(=O)(=O)N2CCOCC2)c1`, the Potency is 13 µM (active).
Turning to `CNC1(c2nnnn2-c2c(C)cccc2C)CCOC(C)(C)C1` (stereo not drawn), the “activity change, negative = growth inhibition” value is -0.779%.
`CC(C)OC(=O)C(C#N)c1nc2ccccc2nc1N1CCN(Cc2ccccc2)CC1` (stereo not drawn): the Potency was 23.1 µM (active).
Regarding `C/C(=N\NC(N)=S)c1ccncc1`, the “activity change, negative = growth inhibition” value was -2.26%.
Regarding `O=C(CNC(=O)c1ccccc1F)c1ccc(Br)cc1`, the “activity change, negative = growth inhibition” value is 11.2%.
On to `Clc1ccc(Nc2ccc3ccccc3n2)cc1`, for which the “activity change, negative = growth inhibition” value was -21.1%.
Consider `SCc1nc2ccc(Cl)cc2[nH]1`, for which the Potency was 5.62 µM (active).
Take `Cc1nccn1-c1ccc(NC(=O)[C@H]2O[C@@H](n3ccc(=O)[nH]c3=O)[C@H](O)[C@@H]2O)cc1`: the “activity change, negative = growth inhibition” value is -11.3%.
Take `CN(c1ccccc1)S(=O)(=O)c1ccc2[nH]c(=O)[nH]c2c1`: the “activity change, negative = growth inhibition” value was -4.05%.
`Cc1ccc(S(=O)(=O)N2CCOCC2)cc1C(=O)OC1CCCCC1=O` (stereo not drawn): the “activity change, negative = growth inhibition” value is -10.5%.
Take `COc1ccc(CCN2C(=O)CC(N3CCC(C(N)=O)CC3)C2=O)cc1OC` (stereo not drawn): the Potency was 25.9 µM (active).
For `Cc1ccc(S(=O)(=O)NCCCn2ccnc2)cc1C(=O)NC(C)C`, the “activity change, negative = growth inhibition” value was -3.13%.
Take `Cc1ccc(S(=O)(=O)N2CCCC2C(=O)NCc2ccco2)cc1` (stereo not drawn): the “activity change, negative = growth inhibition” value is -23.3%.
Consider `COC(=O)[C@@H]1C[C@H]2CC[C@H](O)C[C@H]2N1Cc1ccc(N2CCN(C)CC2)cc1`, for which the “activity change, negative = growth inhibition” value is 2.1%.
With `N#CCCN(C(=O)COC(=O)C1CCN(c2ccc(C(F)(F)F)cn2)CC1)c1ccc(F)cc1`, the “activity change, negative = growth inhibition” value was -17.8%.
Consider `CCCNC(=O)C(CC)n1nc(CC)n2c(cc3oc(C)cc32)c1=O` (stereo not drawn), for which the Potency was 25.9 µM (active).
On to `COc1cccc(NC(=O)C(Sc2nnnn2C)c2ccccc2)c1` (stereo not drawn), for which the “activity change, negative = growth inhibition” value is -14.2%.
The same measure, in the same setting: in the case of `CCN(CC)CCN(C)C(c1ccnc2ccccc12)c1nnnn1-c1ccc2c(c1)OCCO2` (stereo not drawn) it was -31.6%; in that of `C/C(Cn1nnc2ccccc21)=N\OC(=O)c1cc(F)c(F)cc1Cl`, -1.19%; in that of `Cc1cc(C)c2c(NC(=O)C3CC3)nn(C)c2n1`, -6.29%.
Take `O=C(NCCCn1ccnc1)c1cc2c(s1)CCCC2`: the “activity change, negative = growth inhibition” value was -6.43%.
Still for that read-out and setting: in the case of `CC1CC(C)CN(C(=O)C2CC(=O)N(c3ccc(F)cc3)C2)C1` (stereo not drawn) it was -20.7%; in that of `COc1ccc(Br)c2c1C(=O)CC2`, 5.78%; in that of `CN(C)c1ccc(NC(=O)CN2C3CCCC2CC(NC(=O)c2ccccc2)C3)cc1` (stereo not drawn), -2%.
With `COc1ccc(C(=O)C2CCCN(S(=O)(=O)c3cccc(C)c3)C2)c(C)c1` (stereo not drawn), the Potency was 16.4 µM (active).
Regarding `O=C1NC[C@H](CCCCN2C[C@H](Cc3ccc(O)cc3)N(CCc3ccccc3)C(=O)C2=O)N(CCc2ccccc2)C1=O`, the “activity change, negative = growth inhibition” value was 6.06%.
On the same count and under the same terms, in the case of `O=C(Nc1cccc(Cl)c1)Nc1ccccc1NS(=O)(=O)c1cccs1` it was -15.7%.
For `COc1cccc(NC(=O)c2csnn2)c1`, the “activity change, negative = growth inhibition” value was 2.54%.
For the compound `Cc1ccc(NC(=O)Cn2cccc2C2=NC(c3ccccc3)CO2)c(C)c1` (stereo not drawn), the “activity change, negative = growth inhibition” value was -25.7%.
Take `CCOc1ccc(S(=O)(=O)Nc2ccc(S(=O)(=O)Nc3cc(OC)ccc3OC)cc2)cc1`: the “activity change, negative = growth inhibition” value was -1.74%.
For `O=C(N/N=C/c1ccoc1)c1ccc(Cl)cc1Cl`, the “activity change, negative = growth inhibition” value was -6.06%.
On to `CCN1CCN(C(=O)Cn2nc(C)n3c(cc4c(OC)cccc43)c2=O)CC1`, for which the “activity change, negative = growth inhibition” value was -1.1%.
Consider `CC1(C(=O)NS(=O)(=O)c2ccc(C#N)cc2)CCN1C(=O)CC1CCCC1` (stereo not drawn), for which the “activity change, negative = growth inhibition” value is -5.1%.
On to `Cc1cc(=O)oc2ccc(OCC(=O)O)cc12`, for which the “activity change, negative = growth inhibition” value was 2.43%.
Turning to `CCN(CC)S(=O)(=O)c1ccc(N(C)Cc2cccc(OC)c2OC)nc1`, the Potency is 23.1 µM (active).
As to `CC(C)=CC1C(C(=O)O)C1(C)C` (stereo not drawn), the “activity change, negative = growth inhibition” value was -2.77%.
Take `O=[N+]([O-])c1ccc(N2CCN(CC(O)COc3ccccc3)CC2)cc1` (stereo not drawn): the Potency was 20.6 µM (active).
For the compound `O=C(CO/N=C/c1ccccc1O)NNC(=O)c1ccccc1Cl`, the Potency is 0.461 µM (active).
Consider `COc1ccc(C(=O)NCC[N+](C)(C)C)cc1`, for which the “activity change, negative = growth inhibition” value was 2.69%.
The same measure, in the same setting: in the case of `COCc1cc(C)n(CC(=O)NCC2CCCO2)c(=O)c1C#N` (stereo not drawn) it was -0.925%.
In the case of `CC1=C(C(=O)N2CCOCC2)CC(CC(=O)NCc2ccco2)C(=O)N1Cc1ccc(F)cc1` (stereo not drawn), the “activity change, negative = growth inhibition” value is -7.7%.
Regarding `CN1CCN(CC#CCC2(O)c3ccccc3-c3ccccc32)CC1`, the “activity change, negative = growth inhibition” value is -12.5%.
Regarding `c1ccc2c(C[n+]3csc4ccccc43)cccc2c1`, the Potency is 0.92 µM (active).
Same read-out and setting: in the case of `O=C1Cc2cc(S(=O)(=O)Nc3ccc(OC(F)(F)F)cc3)cc3c2N1CCC3` it was 9.2 µM (active).
With `COc1ccc(NC(=O)CC2SC(N3CCCCC3)=NC2=O)cc1OC` (stereo not drawn), the “activity change, negative = growth inhibition” value is 12.9%.
As to `O=C(COC(=O)c1ncc(Cl)c(Cl)c1Cl)NNC(=O)c1ccccc1`, the “activity change, negative = growth inhibition” value is -26.2%.
Same read-out and setting: the value for `S=C(NCCc1ccccc1)N1CCCCC1` was -3.98%; that for `Nc1ccc2c(c1)C(O)c1ccc(Cl)cc1-2` (stereo not drawn) was 9.47%.
Consider `O=S(=O)(c1ccc(Br)cc1)N1CCC(c2nc3ccccc3[nH]2)CC1`, for which the Potency was 18.4 µM (active).
Turning to `CN(C(=O)CSc1nnc(-c2n[nH]c3ccccc23)o1)c1ccccc1`, the “activity change, negative = growth inhibition” value is -24.6%.
In the case of `CCCCCCCC(=O)OC(CN1CCCCCC1)CN1CCCC1=O` (stereo not drawn), the “activity change, negative = growth inhibition” value was 16%.
With `C[C@H]1CN([C@@H](C)CO)C(=O)CCCn2cc(nn2)CO[C@@H]1CN(C)S(=O)(=O)c1ccc(-n2cccn2)cc1`, the “activity change, negative = growth inhibition” value was -13.4%.

Values taken from PubChem BioAssay AID686979 (National Center for Advancing Translational Sciences (NCATS), 2013).
